p53 reactivation: qHTS assay for re-activators of p53 using a Luc reporter. 320,000 compounds, 0.063% hits. H1299 p53-A138V BP100-luciferase reporter, luminescence, 24 h. AID 504706, 2011. Potency, µM (doses to about 92.2 µM), without a hit: at the highest dose activity change, positive = activation, usual class: activators; note: % of control where 0% means no effect; nearly all actives have a fitted effect of over 45% in size
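H1299 (p53-null), stable ts p53-A138V + BP100-Luc; 1000 cells/well, Opti-MEM/10% FBS; cpd 4 pt, 1:5; 24 h, 37 deg C, 5% CO2; detection reagent 10 min RT; luminescence.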
FLuc counter: qHTS profiling assay for firefly luciferase inhibitor/activator using purifed enzyme and Km concentrations of substrates (counterscreen for miR-21 project); 360,000 compounds, 6.9% hits; purified FLuc, Km substrates, luminescence inhibition; Luciferin 4-monooxygenase (Photinus pyralis), P08659; Potency, µM (top dose mostly 57.5 µM), inactives show at the highest dose activity change, negative = inhibition, hits mostly inhibitors;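 note: plate controls were vehicle for no effect and reference inhibitor for full effect; nearly all actives have a fitted effect of over 55% in size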
Target sequence (P08659 whole entry, looked up): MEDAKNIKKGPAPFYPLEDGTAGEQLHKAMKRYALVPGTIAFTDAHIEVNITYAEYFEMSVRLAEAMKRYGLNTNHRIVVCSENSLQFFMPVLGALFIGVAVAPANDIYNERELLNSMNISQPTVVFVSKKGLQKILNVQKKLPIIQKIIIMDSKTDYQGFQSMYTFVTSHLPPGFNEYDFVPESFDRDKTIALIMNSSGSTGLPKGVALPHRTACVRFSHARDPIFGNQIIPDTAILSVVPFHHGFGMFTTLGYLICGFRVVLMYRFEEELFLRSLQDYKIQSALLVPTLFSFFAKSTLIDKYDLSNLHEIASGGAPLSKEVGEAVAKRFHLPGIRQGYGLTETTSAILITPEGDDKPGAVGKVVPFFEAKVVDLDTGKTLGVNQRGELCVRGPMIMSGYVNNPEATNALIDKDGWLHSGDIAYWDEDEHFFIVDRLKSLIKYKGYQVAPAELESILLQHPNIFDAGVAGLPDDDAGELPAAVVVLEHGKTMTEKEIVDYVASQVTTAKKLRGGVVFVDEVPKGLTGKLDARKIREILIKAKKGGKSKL
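Purified P. pyralis luciferase (10nM final) with 10uM D-luciferin and 10uM ATP (Km levels) in 50mM Tris acetate pH 7.5, 10mM Mg acetate, 0.01% Tween-20, 0.05% BSA; qHTS 6-point titration, ~60 µM downward; luminescence read.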
Rab9 promoter act: qHTS Assay for Rab9 Promoter Activators; Huh7 Rab9 promoter-luciferase reporter, luminescence, 24 h; Potency, µM (doses to about 9.22 µM), inactives show top-dose activation, negative = inhibition, actives largely listed as activators; 320,000 compounds, 2.8% hits; note: % of control where 0% means no effect; nearly all actives have a fitted effect of over 60% in size
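Cells were plated at 1500 per well in reduced-serum medium with 10% FBS and left 2 h. Compound in DMSO was then added for 24 h at 37 °C. Reporter signal was read by luminescence after 10 min with luciferase detection reagent.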
NPC1 prom act: qHTS Assay for NPC1 Promoter Activators; Huh7 NPC1 promoter luciferase reporter, 24 h; Potency, µM (top dose mostly 9.22 µM), for the others: at the top dose activation, hits mostly activators; 320,000 compounds, 2.4% hits; AID 485313, 2010; note: % of control where 0% means no effect; nearly all actives have a fitted effect of over 60% in size
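Huh7 reporter cells (NPC1 promoter driving luciferase) are dosed with compound for 24 h at 37 °C, 5% CO2; luciferase detection reagent is then added and luminescence measured after 10 min at ambient temperature.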
SMN2 splice up: qHTS Assay for Enhancers of SMN2 Splice Variant Expression; HEK293 SMN2-luciferase splicing reporter, luminescence, 30-36 h; 210,000 compounds, 2.8% hits; Potency, µM (titrated, usually from 46.1 µM), without a hit: at the highest dose activity change, positive = activation, most hits filed as activators; note: % of control where 0% means no effect; nearly all actives have a fitted effect of over 55% in size
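HEK293 cells carry an SMN2 […]–luciferase reporter in which exon 7 inclusion puts luciferase in frame. Cells were plated 10-12 h before compound addition, then incubated 30-36 h at 37C. ONE-Glo luminescence was read; sodium butyrate at 4.5 mM final served as control.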
ELG1 genotox: qHTS screen for small molecules that induce genotoxicity in human embryonic kidney (HEK293T) cells expressing luciferase-tagged ELG1; HEK293T ELG1-luciferase reporter, luminescence, 16 h; Potency, µM (top dose mostly 46 µM), inactives show at the highest dose activity change, positive = activation, usual class: activators; 330,000 compounds, 1.3% hits; note: % of control where 0% means no effect; nearly all actives have a fitted effect of over 60% in size
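Screening used a luciferase reporter fused to human ELG1 in HEK293T cells. Luminescence was read on a CCD plate imager after 16 hr exposure and 30 min ONE-Glo incubation.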
Active calls of the source: *; ? = inconclusive; / = no result given; [ ] = another dose, or the depositor's remark. This is a sample that favours compounds with a hit; in the whole collection about 7.3% have one here. Calls come from the whole dose curve; as a rule, active = well fitted curve in the direction sought with a large enough effect; inconclusive = small, poorly fitted or top-dose-only effect, or another doubt; inactive = no such curve, though single readings can be large; an effect the other way counts as inactive or inconclusive. Potency is the fitted concentration of half-maximal effect.

SMILES | p53 reactivation | FLuc counter | Rab9 promoter act | NPC1 prom act | SMN2 splice up | ELG1 genotox
Nc1nc2nccc(-c3ccc(Cl)cc3)n2n1 | ? | 12µM* | ? | ? | 9.5% | ?
COc1ccc(N(C(=O)c2ccc(Cl)cc2)S(=O)(=O)c2ccc(C)cc2)cc1 | / | -1.8% | / | / | -4.0% | /
O=C(COc1ccc(S(=O)(=O)N2CCOCC2)cc1)N1CCN(c2ccccc2)CC1 | -8.0% | 2.9% | 3.3% | -2.5% | / | -2.0%
O=C(OCc1nc2ccccc2s1)c1ccccc1O | 3.7% | 8.49µM* | 23.5% | 7.2% | -4.2% | ?
CC(C)CC(=O)Nc1ccc2oc(-c3ccncc3)nc2c1 | 8.5% | 15.1µM* | ? | ? | 4.3% | 13.8%
Cc1cc2nc(-c3ccc(NC(=O)C(C)C)cc3)oc2cc1C | ? | 0.849µM* | 0.631µM* | 0.447µM* | 2.82µM* | 0.82µM*
NC[C@@H](O)CSCc1ccc(Cl)cc1 | / | / | / | / | -10.2%[9.22 µM] | /
CCCCCn1c(=O)[nH]c2cc(C(=O)NCc3ccc(F)cc3)ccc2c1=O | / | -0.8% | / | / | -15.5% | /
COc1ccc(C(=O)NC(=S)Nc2nc(C)cc(C)n2)cc1Br | 24.6% | 15.1µM* | ? | ? | / | -0.6%
O=C(Nc1cccc(C(=O)Nc2cccc(Br)c2)c1)c1ccccc1 | 7.6% | ? | 15.0% | -2.4% | / | -1.7%
CC(=O)N(C(C)=O)n1c(/C=C/c2ccc([N+](=O)[O-])cc2)nc2ccccc2c1=O | 3.1% | 0.1% | -4.6% | -0.4% | / | 1.0%
CC(=C/c1ccco1)/C=N/NC(=O)c1ccncc1 | -0.7% | 16.9µM* | 20.3% | 11.3% | / | 0.8%
Nc1c(Cl)c(Cl)nc(C(=O)N/N=C/c2ccco2)c1Cl | 12.5% | -2.8% | 3.3% | 23.6% | / | -1.2%
O=C(Nc1cccc2ccccc12)c1cnccn1 | 15.6% | ? | 3.9% | -1.7% | ? | 20.6µM*
O=C1c2ccccc2NC2(CCCC2)N1O | 7.9% | -0.5% | -1.3% | -0.1% | 3.3% | -2.8%
COC(=O)c1cccc(NC(=O)C2COc3ccccc3O2)c1 (centres undefined) | ? | 16.9µM* | ? | ? | 8.6% | 18.4µM*
CN=c1nc(-c2ccccc2)n(-c2ccccc2)s1 | 18.7% | 15.1µM* | -12.1%[46.1 µM] | -5.1%[46.1 µM] | ? | ?
COc1cc(/C=N/N=C(\N)c2nonc2N)cc(OC)c1O | 6.9% | 9.53µM* | 1.3% | -0.8% | / | ?
Cc1csc(=N)n1-c1ccc(Cl)cc1 | ? | 9.53µM* | 3.55µM* | ? | -4.7% | ?
Cn1cc(C(=O)NCc2ccccc2)c(=O)c2cc(S(=O)(=O)N3CCCCCC3)ccc21 | / | -7.7% | / | / | / | /
Cc1ccc(N/N=C/c2cccnc2)cc1 | 17.1% | 16.9µM* | ? | ? | ? | ?
O=Cc1c(-c2ccccc2)cc2oc3ccccc3cc1-2 | ? | 0.757µM* | 3.55µM* | 25.8% | / | 3.66µM*
C/C(=N\NC(=S)NC1CCCCC1)c1ccccc1 | 25.1µM* | -2.5% | ? | 17.1% | -56.2% | -2.5%
Cc1noc(C)c1-c1cc(N(C)C)ncn1 | / | / | / | / | 6.2% | /
CC1CCN(CCNC(=O)c2ccc(Cn3c(SCc4ccccc4)nc4cccnc43)cc2)CC1 | / | 12µM* | / | / | 1.8% | /
SMILES | p53 reactivation | FLuc counter | Rab9 promoter act | NPC1 prom act | SMN2 splice up | ELG1 genotox
CCOC(=O)c1ccc(N2C(=O)c3n[nH]c(-c4ccco4)c3C2c2ccccc2OC)cc1 (centres undefined) | / | -9.5% | / | / | -1.2% | /
CCCCC[C@H](O)/C=C/C=C\C/C=C\C=C\[C@@H](O)CCCC(=O)O | / | / | / | / | 19.5% | /
Cc1ccc(/C=N/NC(=O)c2ccccn2)s1 | ? | ? | 0.501µM* | 1.26µM* | 3.98µM* | ?
Cc1ccc(NC(=O)c2ccc(OC(=O)c3cc4ccccc4o3)cc2)cc1 | ? | -13.7% | 2µM* | 3.55µM* | 10µM* | 3.16µM*
COc1ccc(NC(=O)Nc2cccs2)cc1OC | 4.9% | 21.3µM* | 19.8% | 18.2% | -7.5% | ?
Cc1cccnc1Nc1nc(-c2ccc(O)cc2)cs1 | ? | 6.75µM* | 3.55µM* | ? | 25.1µM* | ?
CCCc1cc2c(=O)c(-c3ccc4c(c3)OCCO4)coc2cc1OC(=O)c1ccco1 | ? | 5.36µM* | 1.58µM* | 1.26µM* | ? | 18.1%
Clc1ccc(/C=N\Nc2ccccc2)cc1 | 16.5% | 16.9µM* | 16.7% | 9.1% | / | ?
Cc1cccc(OCCOCCn2c(-c3ccc(Cl)cc3)nc3ccccc3c2=O)c1C | / | 2.7% | / | / | 8.9% | /
Oc1ccc(Cl)cc1CNc1ccc(Br)cn1 | ? | 19µM* | 1.3% | 0.5% | / | ?
O=C(COc1ccccc1)Nc1nnc(-c2ccccc2)o1 | 3.5% | 0.0% | 2.6% | 0.6% | -0.9% | -0.4%
Cc1ccc2nc(NC(=O)CN3C(=O)NC4(CCCC4)C3=O)sc2c1 | 9.0% | 9.53µM* | -2.6% | -5.8% | / | 0.0%
CC(=O)c1cccc(NC(=O)c2ccc3c(c2)C(=O)N(Cc2cccnc2)C3=O)c1 | 22.9% | ? | -1.6% | -2.3% | / | -7.6%
O=C(CCCCCn1c(=O)[nH]c2ccsc2c1=O)N1CCN(C2CCCCC2)CC1 | ? | 0.2% | -1.6% | 5.8% | -2.5% | -0.2%
COc1ccc(NC(=O)CC2C(=O)N(c3ccccc3)C(=O)N2CCc2sccc2C)cc1 (centres undefined) | / | -14.5% | / | / | 13.8% | /
CCN(CC)S(=O)(=O)c1cccc(C(=O)NCCCn2ccnc2)c1 | 1.1% | -2.2% | -0.4% | 2.2% | / | -4.0%
O=C(NCc1ccc2c(c1)OCO2)c1cnc2n(c1=O)CCS2 | -5.6% | -1.1% | -5.7% | 3.3% | 7.0% | -1.3%
CCn1cnc2sc(C(=O)Nc3ccc4c(c3)OCO4)c(C)c2c1=O | ? | 10.7µM* | 2.82µM* | ? | 12.6µM* | 8.91µM*
CCN(CC)c1ccc(/C=N/NC(=O)c2ccc3nc[nH]c3c2)cc1 | -0.3% | 19µM* | 0.3% | 3.3% | / | 6.1%
Cc1ccc(NC(=O)c2nsc(Cl)c2Cl)cc1 | 6.6% | 1.69µM* | 2.82µM* | 3.55µM* | / | ?
Cc1ccc(C(=O)ONc2ccc(N=NC(=O)c3ccccc3O)cc2)cc1 | 9.7% | 12µM* | ? | 19.8% | -42.1% | ?
COc1cc(/C=C2\Oc3cc(O)ccc3C2=O)ccc1O | ? | 8.49µM* | 3.98µM* | 3.16µM* | / | 23.1µM*
Cc1cc(N)n(-c2nc3ccccc3s2)n1 | -4.4% | -2.1% | -10.9% | -9.9% | / | -13.2%
CCN(C(=O)/C=C/c1ccccc1)C1CCCCC1 | / | ? | 0.7% | -4.4% | / | 0.4%
